Data from ChEMBL document CHEMBL1157539, “Thousands of chemical starting points for antimalarial lead identification” (Nature, 2010).

Key:
Format in all cases: functional
Plasmodium falciparum [1] = assay: GSK_TCMDC: Inhibition of Plasmodium falciparum 3D7 in whole red blood cells, using parasite LDH activity as an index of growth. Test compounds present at 2uM
Plasmodium falciparum [2] = assay: GSK_TCMDC: Inhibition of Plasmodium falciparum Dd2 in whole red blood cells, using parasite LDH activity as an index of growth. Test compounds present at 2uM
HepG2 = assay: GSK_TCMDC: Percent inhibition of human HepG2 cell line. Test compounds present at 10uM.

Structure (SMILES): CN1CCN(c2ccc(CNc3ccc4ncc(-c5ccc(OC(F)(F)F)cc5)n4n3)cc2)CC1
- Inhibition (Plasmodium falciparum [1]): 94%
- Inhibition (Plasmodium falciparum [2]): 87%
- Inhibition (HepG2): 13%

Structure (SMILES): Cc1cc(=NN=Cc2ccccc2Cl)c2ccc(F)cc2[nH]1
- Inhibition (Plasmodium falciparum [1]): 100%
- Inhibition (Plasmodium falciparum [2]): 100%
- Inhibition (HepG2): 6%

Structure (SMILES): CCOc1ccc2[nH]c(C)cc(=NN=Cc3cccc(F)c3)c2c1
- Inhibition (Plasmodium falciparum [1]): 100%
- Inhibition (Plasmodium falciparum [2]): 23%
- Inhibition (HepG2): 0%

Structure (SMILES): CC(C)CN(C)c1ncnc2c1nc(-c1cncc(C#N)c1)n2CCNCc1ccccc1.O=C(O)C(F)(F)F
- Inhibition (Plasmodium falciparum [1]): 86%
- Inhibition (Plasmodium falciparum [2]): 2%
- Inhibition (HepG2): 4%

Structure (SMILES): Cc1ccc(OCCCCONC(=O)c2ccccc2)cc1
- Inhibition (Plasmodium falciparum [1]): 96%
- Inhibition (Plasmodium falciparum [2]): 1%
- Inhibition (HepG2): 6%

Structure (SMILES): Cc1ccc2[nH]c(-c3ccccc3N)cc2c1
- Inhibition (Plasmodium falciparum [1]): 97%
- Inhibition (Plasmodium falciparum [2]): 8%
- Inhibition (HepG2): 11%

Structure (SMILES): O=CO.c1ccc(CCNc2ccnc(Nc3ccc4cn[nH]c4c3)n2)cc1
- Inhibition (Plasmodium falciparum [1]): 100%
- Inhibition (Plasmodium falciparum [2]): 100%
- Inhibition (HepG2): 54%

Structure (SMILES): Cc1sc2ncnc(Sc3nnc(N)s3)c2c1C
- Inhibition (Plasmodium falciparum [1]): 100%
- Inhibition (Plasmodium falciparum [2]): 100%
- Inhibition (HepG2): 9%

Structure (SMILES): COc1ccc2c(=NN=Cc3ccc(F)cc3)cc(C)[nH]c2c1
- Inhibition (Plasmodium falciparum [1]): 100%
- Inhibition (Plasmodium falciparum [2]): 99%
- Inhibition (HepG2): 4%

Structure (SMILES): CNC(=O)c1ccccc1Nc1nc(Nc2ccc(N3CCN(C)CC3)nc2)ncc1C.Cl
- Inhibition (Plasmodium falciparum [1]): 92%
- Inhibition (Plasmodium falciparum [2]): 50%
- Inhibition (HepG2): 75%

Structure (SMILES): COc1ccc(Cn2ccc3c4c(N)nc(N)nc4ccc32)cc1
- Inhibition (Plasmodium falciparum [1]): 100%
- Inhibition (Plasmodium falciparum [2]): 93%
- Inhibition (HepG2): 90%

Structure (SMILES): COc1ccc(NC(=O)[C@H](Cc2ccccc2)Nc2cc(C)nc(NCC3CCCCC3)n2)cc1.O=C(O)C(F)(F)F
- Inhibition (Plasmodium falciparum [1]): 100%
- Inhibition (Plasmodium falciparum [2]): 83%
- Inhibition (HepG2): 9%

Structure (SMILES): O=C(c1cccc(Cl)c1)N1CCN(c2ccc([N+](=O)[O-])c(NC3CC3)c2)CC1
- Inhibition (Plasmodium falciparum [1]): 100%
- Inhibition (Plasmodium falciparum [2]): 79%
- Inhibition (HepG2): 11%

Structure (SMILES): Cc1nc(-c2nc(NCCc3ccncc3)ncc2-c2ccsc2)sc1C
- Inhibition (Plasmodium falciparum [1]): 92%
- Inhibition (Plasmodium falciparum [2]): 87%
- Inhibition (HepG2): 10%

Structure (SMILES): Cc1cccc(C)c1CNc1ccnc2ccccc12.Cl
- Inhibition (Plasmodium falciparum [1]): 92%
- Inhibition (Plasmodium falciparum [2]): 10%
- Inhibition (HepG2): 59%

Structure (SMILES): COc1cc2ccccc2c(CNCCCCCCNCc2c(OC)c(OC)cc3ccccc23)c1OC.CS(=O)(=O)O
- Inhibition (Plasmodium falciparum [1]): 95%
- Inhibition (Plasmodium falciparum [2]): 89%
- Inhibition (HepG2): 100%

Structure (SMILES): CS(=O)(=O)CCNCc1cccc(-c2ccc3c(Nc4ccc(Oc5cccnc5)cc4)ccnc3c2)c1
- Inhibition (Plasmodium falciparum [1]): 100%
- Inhibition (Plasmodium falciparum [2]): 99%
- Inhibition (HepG2): 27%

Structure (SMILES): OCCOCn1cnc2cnc(N[C@H]3OC[C@H](O)[C@@H](O)[C@@H]3O)nc21
- Inhibition (Plasmodium falciparum [1]): 82%
- Inhibition (Plasmodium falciparum [2]): 0%
- Inhibition (HepG2): 42%

Structure (SMILES): COc1ccc(-c2c3c(=O)n(C)c(=O)n(C)c3c3nnc4ccccc4n23)cc1
- Inhibition (Plasmodium falciparum [1]): 96%
- Inhibition (Plasmodium falciparum [2]): 86%
- Inhibition (HepG2): 0%

Structure (SMILES): CCn1ccc2c(N3CCCC3=O)cc(C(=O)N[C@@H](Cc3ccccc3)[C@H](O)CNC(C)(C)CCCC(C)C)cc21
- Inhibition (Plasmodium falciparum [1]): 96%
- Inhibition (Plasmodium falciparum [2]): 98%
- Inhibition (HepG2): 11%

Structure (SMILES): O=C(/C=C/c1ccc(Cl)c(Cl)c1)NCCCCCN1CCCN(C(=O)Nc2ccc(C(F)(F)F)cc2)CC1
- Inhibition (Plasmodium falciparum [1]): 100%
- Inhibition (Plasmodium falciparum [2]): 7%
- Inhibition (HepG2): 31%

Structure (SMILES): N[C@@H](COc1cccc2c(-c3ccncc3)c(-c3cccc(NC(=O)Nc4ccccc4)c3)nn12)c1ccccc1
- Inhibition (Plasmodium falciparum [1]): 100%
- Inhibition (Plasmodium falciparum [2]): 71%
- Inhibition (HepG2): 9%

Structure (SMILES): Cc1cc(N)ncc1-c1ccc(NC(=O)Nc2cc(C(F)(F)F)ccc2F)cc1.O=C(O)C(F)(F)F
- Inhibition (Plasmodium falciparum [1]): 100%
- Inhibition (Plasmodium falciparum [2]): 23%
- Inhibition (HepG2): 15%

Structure (SMILES): CNC(=O)c1cncc(/C=C/c2ccccc2S(N)(=O)=O)c1
- Inhibition (Plasmodium falciparum [1]): 100%
- Inhibition (Plasmodium falciparum [2]): 77%
- Inhibition (HepG2): 17%

Structure (SMILES): Cc1cccc2nc(-c3ccc(-c4cccc(NC(=O)C(C)CN5CCN(C)CC5)c4)s3)[nH]c12 (stereo not given)
- Inhibition (Plasmodium falciparum [1]): 97%
- Inhibition (Plasmodium falciparum [2]): 75%
- Inhibition (HepG2): 11%

Structure (SMILES): Cc1cccc(CN2CCC(CNC(=O)c3cc4c(-c5ccccc5F)nn(C)c4s3)CC2)c1
- Inhibition (Plasmodium falciparum [1]): 85%
- Inhibition (Plasmodium falciparum [2]): 15%
- Inhibition (HepG2): 18%

Structure (SMILES): CSc1ccc(C=CC(=O)NC(=O)c2ccccc2O)cc1
- Inhibition (Plasmodium falciparum [1]): 97%
- Inhibition (Plasmodium falciparum [2]): 96%
- Inhibition (HepG2): 2%

Structure (SMILES): Cc1cccc2nc(-c3cccc(-c4ccc(NC(=O)NC5CC5c5ccccc5)cc4)c3)[nH]c12 (stereo not given)
- Inhibition (Plasmodium falciparum [1]): 98%
- Inhibition (Plasmodium falciparum [2]): 49%
- Inhibition (HepG2): 25%

Structure (SMILES): O=C(Nc1ccc(-c2nc3ccccc3[nH]2)cc1)C1CCN(Cc2ccccc2)CC1
- Inhibition (Plasmodium falciparum [1]): 100%
- Inhibition (Plasmodium falciparum [2]): 82%
- Inhibition (HepG2): 12%

Structure (SMILES): CC(C)(C)c1ccc(CN2CCC(CNC(=O)c3cc(-c4ccccc4)nc4ccccc34)CC2)cc1
- Inhibition (Plasmodium falciparum [1]): 89%
- Inhibition (Plasmodium falciparum [2]): 36%
- Inhibition (HepG2): 33%
